We go through one compound from PubChem BioAssay (NCATS).

The source made the active and inactive calls. Calls come from the whole dose curve; as a rule, active = well fitted activation curve with a large enough effect; inconclusive = small, poorly fitted or top-dose-only effect; inactive = no such curve, though single readings can be large or run the other way.

The assay has as its target Pyruvate kinase (Leishmania mexicana) (UniProt Q27686). In words: qHTS Validation Assay for Activators of Leishmania Mexicana Pyruvate Kinase (AID 959). The note with it: purified L. mexicana pyruvate kinase, enzyme activity. The method in brief: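 Luminescent ATP detection (PKLight) after a 1 h room-temperature reaction of 0.2 nM LmPYK E451W mutant with 0.5 mM PEP and 0.1 mM ADP at pH 7.2. Activity is normalized to DMSO-only control wells.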

Pyruvate kinase (Leishmania mexicana), sequence (Q27686 2-499 E452W): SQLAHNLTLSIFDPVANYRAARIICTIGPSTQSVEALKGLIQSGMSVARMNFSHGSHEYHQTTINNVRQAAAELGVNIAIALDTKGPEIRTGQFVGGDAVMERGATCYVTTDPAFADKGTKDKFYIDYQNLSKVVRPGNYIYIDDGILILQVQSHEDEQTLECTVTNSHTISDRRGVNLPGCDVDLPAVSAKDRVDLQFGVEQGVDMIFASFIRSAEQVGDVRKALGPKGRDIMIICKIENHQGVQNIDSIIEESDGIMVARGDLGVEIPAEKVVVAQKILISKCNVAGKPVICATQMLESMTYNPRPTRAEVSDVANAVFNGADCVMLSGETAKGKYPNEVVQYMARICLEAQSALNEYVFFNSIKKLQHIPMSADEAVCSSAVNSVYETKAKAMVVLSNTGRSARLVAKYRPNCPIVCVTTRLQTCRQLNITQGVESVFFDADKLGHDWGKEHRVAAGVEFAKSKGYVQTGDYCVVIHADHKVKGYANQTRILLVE

Regarding `CN1C[C@H](CNC(=O)OCc2ccccc2)C[C@@H]2c3cccc4c3c(cn4C)C[C@H]21`, the Potency is 12.6 µM (active).
